Screening results (PubChem BioAssay)
The list is not random: actives were taken first. Their share in the collection is about 19%.
Pf growth 96h: P. falciparum growth inhibition at 96 hours | P. falciparum luciferase reporter growth, 96 h | Potency, µM (series often up to 28.7 µM), actives largely listed as inhibitors | 320,000 tested, 6.9% active | AID 504834
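Luminescence readout: decreased luciferase signal marks inhibited growth of reporter-expressing P. falciparum in infected red cells (2% hematocrit, 0.05% parasitemia final), exposed to compound two generations (96 h, 37 C, 5% CO2).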
Pf growth 48h: inhibits P. falciparum growth in the first generation, 48 h; 310,000 tested, 5.9% active; P. falciparum luciferase growth in erythrocytes, 48 h; AID 504832; Potency, µM (top dose mostly 28.7 µM), actives largely listed as inhibitors
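Growth was read as firefly luciferase luminescence after a 48 h, 37 C, 5% CO2 exposure of compounds to reporter-bearing P. falciparum cultures (0.1% parasitemia, 2% hematocrit final) in Albumax-supplemented RPMI 1640.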
Shiga toxin inh: blocks Shiga toxin action in Vero cells; Vero cells, Shiga toxin protein synthesis inhibition reporter; inhibition, % at 38.7 µM; 290,000 tested, 9.2% active; in the data active means inhibition mostly above about 28%, no sharp cut-off; inactive means mostly below about 43%
AMA1-RON2 inh: inhibitors of Plasmodium falciparum AMA1-RON2 interaction. 360,000 tested, 0.2% active. AID 720542. AlphaScreen AMA1-biotinylated RON2 peptide binding. Potency, µM (series often up to 58.2 µM), hits mostly inhibitors; further: nearly all actives have a fitted effect of over 45% in size
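AMA1 (3D7) with his tag at 25 nM final met compounds first, then biotinylated RON2 peptide at 25 nM; detection used donor plus acceptor beads, 10 µg/mL apiece, read by AlphaScreen after 30 min at room temperature.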
SARS PLP yeast: inhibitors of SARS-CoV papain-like protease in yeast | 330,000 tested, 0.19% active | S. cerevisiae expressing SARS-CoV PLpro, growth rescue | AID 485353 | Potency, µM (top dose mostly 32.9 µM), actives largely listed as activators; calls by dose curve; further: nearly all actives have a fitted effect of over 55% in size
CHX counter: counter-screen hit for Shiga toxin inhibitors, cycloheximide. cell reporter, cycloheximide protein synthesis inhibition counterscreen. max response, %. 300,000 tested, 12% active. AID 2314; in the data active means max response mostly above about 13%, no sharp cut-off; inactive means mostly below about 14%; further: read at 38.3 µM for the half of the compounds with a filed dose
Numbers stand for hits; n = inactive; u = inconclusive; x = no result shown; [ ] = remark or other dose. Unless noted, the call rests on the fitted dose curve; in most records, active means well fitted curve in the direction sought with a large enough effect; inconclusive means small, poorly fitted or top-dose-only effect, or another doubt; inactive means no such curve, though single readings can be large; an effect the other way counts as inactive or inconclusive.

SMILES	Pf growth 96h	Pf growth 48h	Shiga toxin inh	AMA1-RON2 inh	SARS PLP yeast	CHX counter
S=C(Cc1cccnc1)N1CCOCC1	n	n	n	n	n	n
CN(C)/C=C/C(=O)c1cnc(-c2ccccc2)s1	n	n	103.7	n	n	52.3
CCOC(=O)CSc1nc2cc(C)ccc2cc1C#N	u	n	100	n	n	41
O=S(=O)(c1cccc(F)c1)N1CCN(c2nc(-c3cccnc3)nc3ccccc23)CC1	x	x	x	n	n	x
COc1ccccc1C(=O)COC(=O)c1ccc(N(C)C)cc1	n	n	93.6	n	n	34.8
O=C(NNC(=O)c1cc2ccccc2[nH]1)OCc1ccccc1	x	x	x	x	n	x
O=C(CCC1N=C2c3ccccc3N=C(SCC(=O)NCc3ccco3)N2C1=O)NCc1ccco1 (centres undefined)	u	n	n	n	n	n
Cc1ccc(C(C#N)c2ccc3c(C(F)(F)F)cc(C(F)(F)F)nc3n2)cc1 (centres undefined)	1.7µM	u	n	u	n	n
Cc1ccc(-n2nc3c(N4CCC(C(=O)NCCc5ccco5)CC4)nnc(C)c3c2C)cc1	n	u	n	n	n	n
COc1ccc(CN(C)C(C)C(=O)Nc2ccc(S(=O)(=O)N3CCCCC3)cc2)c(OC)c1 (centres undefined)	x	x	x	n	n	x
C/C(=N\Nc1ccc(C(F)(F)F)cn1)c1ccc(S(=O)(=O)NCc2ccco2)cc1	n	n	121	n	n	72
CC1(C)CC(=O)C2=C(C1)Oc1ncn(CCCn3ccnc3)c(=N)c1C2c1ccccc1 (centres undefined)	u	u	n	n	n	n
Cc1ccc(-n2c(C)cc(C(=O)CSc3nnnn3C)c2C)cc1	u	u	66	n	n	53
CNC(=O)C(=O)Nc1cc2c3c(c1)C(C)C(=O)N3CCC2 (centres undefined)	n	n	n	n	n	n
N=C(N)c1ccc2cc(OC(=O)c3ccc(N=C(N)N)cc3)ccc2c1	1.07µM	12µM	x	x	x	x
Cc1cc(/C=C2/SC(=S)N(c3cccc(Cl)c3)C2=O)c(C)n1-c1cccnc1	x	x	x	n	x	x
Cc1ccc(NS(=O)(=O)c2ccc(C)c(NC(=S)NCCN3CCOCC3)c2)c(C)c1	x	x	x	n[11.6 µM]	n	x
CCOc1ccc2nc(C)cc(Nc3ccc4c(c3)OCCO4)c2c1	2.6µM	u	n	n	n	n
O=c1c2ccccc2c(C=Nc2ccc(Cl)cn2)c(O)n1-c1cc(Cl)ccc1N1CCOCC1	u	n	n	n	n	n
O=C(CN1CCCC1)Nc1nnc(-c2cccs2)s1	n	n	89	n	n	28
CCOc1ccc(CNS(=O)(=O)c2cc(CN3C(=O)c4cccnc4C3=O)ccc2OC)cc1	u	n	n	n	n	n
O=C(Nc1cccnc1)c1ccc(COc2ccccc2Cl)o1	n	n	n	n	n	n
CC1(C)CC(=O)C(=C2SCCCS2)C(=O)C1	n	n	n	n	n	n
CCCc1nnc(NC(=O)CCC(=O)NC2CCCCCC2)s1	u	n	n	n	n	n
CN(Cc1ccco1)C(=O)C1CCN(c2nnc(-n3cccc3)s2)CC1	n	n	n	n	n	n
SMILES	Pf growth 96h	Pf growth 48h	Shiga toxin inh	AMA1-RON2 inh	SARS PLP yeast	CHX counter
Cc1cc(C)c2[nH]c(=O)c(C(c3nnnn3CC3CCCO3)N3CCCC(C)C3)cc2c1 (centres undefined)	x	14.7µM	n	n	n	n
Cc1cc(N2CCOCC2)c(F)cc1C(=O)c1ccccc1	u	u	n	n	n	n
COC(=O)N/N=C/c1ccccc1OCc1ccccc1	n	n	n	n	n	n
Cc1ccc(-c2nc3cc(Br)cnc3nc2-c2ccc(C)cc2)cc1	14.7µM	u	n	n	n	n
CC(C)(C)n1ncc2c(=O)n(CC(=O)N3CCc4ccccc43)cnc21	u	n	69	n	n	12
COc1ccc(/C=C/c2ccccc2)cc1C1C2C=CCCC2(C)C(=O)N1Cc1ccccc1 (centres undefined)	x	x	115	x	x	49
O=C(NC1C(=O)NNC1c1ccccc1)c1ccccc1 (centres undefined)	n	n	115.6	n	n	21.2
O=C(Cc1cccc(NC(=O)C2CCCN(C(=O)C3CCC3)C2)c1)Nc1cccc(C(=O)N2CCCC2)c1 (centres undefined)	2.33µM	u	x	n	n	x
